Data from PubChem BioAssay (Tox21).
Several values for one entry are separate records, joined by “and”; a condition that tells them apart may be missing. Equal values may be shown once. Results filed as inconclusive are left out. Entries that show only a call come without a potency. Where a structure was tested more than once in an assay, its records may differ in their call. Activity calls are given as the source filed them. The call rests on the fitted dose curve; in most records, active means well fitted curve in the direction sought with a large enough effect in the repeat runs; inconclusive means weak or mixed curves; inactive means no such curve, though single readings can be large; an effect the other way counts as inactive or inconclusive.

Assay: qHTS RealTime-Glo MT Cell Viability Assay in HepG2 cells - 40 hour (AID 1224870); further: nearly all actives have a fitted effect of over 50% in size
Conditions: RealTime-Glo luminescence; series mostly up to 76.8 µM; activity change, negative = cytotoxic: at the top concentration
Method in brief: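 HepG2 cells mixed with RealTime-Glo MT reagents (NanoLuc plus cell-permeant prosubstrate) were seeded at 600 cells/well, incubated 5 h at 37 C/5% CO2, then pinned with compounds in DMSO; nonlytic luminescence tracked viability during 40 h treatment.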
Potency means the concentration at half of the fitted maximal effect.

Compound | Potency | activity change, negative = cytotoxic
CC(C)NCC(O)c1ccc(O)c(O)c1 (configuration not stated) | inactive | –
Cn1c(=O)c2c(ncn2C)n(C)c1=O | inactive | –
CCCCCCCCCCCC[N+](C)(C)Cc1ccccc1 | 8.54 µM (active) and 16.8 µM (active) and 6.74 µM (active) | –
CCCCCCCC(=O)OCC(COC(=O)CCCCCCC)OC(=O)CCCCCCC | inactive | –
O=C1OC2(c3ccccc31)c1cc(Br)c(O)c(Br)c1Oc1c2cc(Br)c(O)c1Br | – | -19.2% [at 35.3 µM] (inactive)
NS(=O)(=O)c1cc2c(cc1Cl)NCNS2(=O)=O | inactive | –
CC(O)(P(=O)(O)O)P(=O)(O)O | inactive | –
Cc1ccc(S(=O)(=O)O)cc1 | inactive | –
CN1CCc2cccc3c2[C@H]1Cc1ccc(O)c(O)c1-3 | 18.3 µM (active) | –
O=C1NS(=O)(=O)c2ccccc21 | inactive | –
F[B-](F)(F)F | inactive | –
Cc1cc(C)nc(NS(=O)(=O)c2ccc(N)cc2)n1 | inactive | –
CN(C)CCOC(c1ccccc1)c1ccccc1 | inactive | –
CCOc1ccc(NC(C)=O)cc1 | inactive | –
Cc1c(C(=O)O)c(O)cc2c1C(=O)c1c(O)c([C@@H]3O[C@H](CO)[C@@H](O)[C@H](O)[C@H]3O)c(O)c(O)c1C2=O | inactive | –
Cc1ncc([N+](=O)[O-])n1C | inactive | –
C/C=C/C=C/C(=O)O | inactive | –
O=c1[nH]cnc2c1ncn2[C@H]1CC[C@@H](CO)O1 | inactive | –
NC(=O)n1c(O)c(C(=O)c2cccs2)c2cc(Cl)ccc21 | – | -14.6% [at 35.3 µM] (inactive)
CCCCCCCCCCCCCCCC[N+](C)(C)Cc1ccccc1 | 14.2 µM (active) and 12.5 µM (active) and 8.49 µM (active) | –
CCN(CC)C(=O)c1cccc(C)c1 | inactive | –
Cc1ncc([N+](=O)[O-])n1CCO | inactive | –
CN(C)CCOC(C)(c1ccccc1)c1ccccn1 (configuration not stated) | inactive | –
NS(=O)(=O)O | inactive | –
C=C(C)C(=O)OCC(C)O (configuration not stated) | inactive | –
CCCCOC(=O)c1ccc(O)cc1 | inactive | –
O=C(O)CC(O)C(=O)O (configuration not stated) | inactive | –
CCc1nc(N)nc(N)c1-c1ccc(Cl)cc1 | inactive | –
CN1[C@@H]2CC(OC(=O)[C@H](CO)c3ccccc3)C[C@H]1[C@@H]1O[C@@H]12 (some centres not stated) | inactive | –

Assay: A CellTox Green Cytotoxicity Assay to monitor cytotoxicity in HEK293 cells - 40 hour (AID 1224871); further: nearly all actives have a fitted effect of over 45% in size
Conditions: CellTox Green fluorescence; series mostly up to 76.8 µM; cytotoxicity increase: at the top concentration
Method in brief: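 Cytotoxicity was tracked continuously in HEK293 cells by a DNA-binding dye excluded from viable cells. Compounds were transferred in DMSO 5 h after seeding; fluorescence was recorded at intervals up to 40 h.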

Compound | Potency | cytotoxicity increase
CC(C)NCC(O)c1ccc(O)c(O)c1 (configuration not stated) | inactive | –
Cn1c(=O)c2c(ncn2C)n(C)c1=O | inactive | –
CCCCCCCCCCCC[N+](C)(C)Cc1ccccc1 | 42.8 µM (active) and 47.4 µM (active) and 23.9 µM (active) | –
CCCCCCCC(=O)OCC(COC(=O)CCCCCCC)OC(=O)CCCCCCC | inactive | –
O=C1OC2(c3ccccc31)c1cc(Br)c(O)c(Br)c1Oc1c2cc(Br)c(O)c1Br | 3.95 µM (active) and 11.3 µM (active) and 7.56 µM (active) | –
NS(=O)(=O)c1cc2c(cc1Cl)NCNS2(=O)=O | inactive | –
CC(O)(P(=O)(O)O)P(=O)(O)O | inactive | –
Cc1ccc(S(=O)(=O)O)cc1 | inactive | –
CN1CCc2cccc3c2[C@H]1Cc1ccc(O)c(O)c1-3 | 55.5 µM (active) and inactive | –
O=C1NS(=O)(=O)c2ccccc21 | inactive | –
F[B-](F)(F)F | inactive | –
Cc1cc(C)nc(NS(=O)(=O)c2ccc(N)cc2)n1 | inactive | –
CN(C)CCOC(c1ccccc1)c1ccccc1 | inactive | –
CCOc1ccc(NC(C)=O)cc1 | inactive | –
Cc1c(C(=O)O)c(O)cc2c1C(=O)c1c(O)c([C@@H]3O[C@H](CO)[C@@H](O)[C@H](O)[C@H]3O)c(O)c(O)c1C2=O | inactive | –
Cc1ncc([N+](=O)[O-])n1C | inactive | –
C/C=C/C=C/C(=O)O | inactive | –
O=c1[nH]cnc2c1ncn2[C@H]1CC[C@@H](CO)O1 | inactive | –
NC(=O)n1c(O)c(C(=O)c2cccs2)c2cc(Cl)ccc21 | – | -11.5% [at 35.3 µM] (inactive)
CCCCCCCCCCCCCCCC[N+](C)(C)Cc1ccccc1 | 50.5 µM (active) and 39.6 µM (active) and 23.9 µM (active) | –
CCN(CC)C(=O)c1cccc(C)c1 | inactive | –
Cc1ncc([N+](=O)[O-])n1CCO | inactive | –
CN(C)CCOC(C)(c1ccccc1)c1ccccn1 (configuration not stated) | inactive | –
NS(=O)(=O)O | inactive | –
C=C(C)C(=O)OCC(C)O (configuration not stated) | inactive | –
CCCCOC(=O)c1ccc(O)cc1 | 49.6 µM (active) and inactive | –
O=C(O)CC(O)C(=O)O (configuration not stated) | inactive | –
CCc1nc(N)nc(N)c1-c1ccc(Cl)cc1 | inactive | –
CN1[C@@H]2CC(OC(=O)[C@H](CO)c3ccccc3)C[C@H]1[C@@H]1O[C@@H]12 (some centres not stated) | inactive | –

Assay: qHTS RealTime-Glo MT Cell Viability Assay in HEK293 cells - 16 hour (AID 1224872); further: nearly all actives have a fitted effect of over 50% in size; on activity change, negative = cytotoxicity: top concentration of the series differs between compounds
Conditions: RealTime-Glo luminescence; series mostly up to 76.8 µM; activity change, negative = cytotoxicity: at the top concentration
Method in brief: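 Cells + reagent dispensed (600 cells/well, HEK293) → 5 h at 37 C/5% CO2 → 23 nL compound in DMSO pinned → 40 h at 37 C → luminescence read at 0, 8, 16, 24, 32, 40 h.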

Compound | Potency | activity change, negative = cytotoxicity
CC(C)NCC(O)c1ccc(O)c(O)c1 (configuration not stated) | 48.4 µM (active) and inactive | –
Cn1c(=O)c2c(ncn2C)n(C)c1=O | inactive | –
CCCCCCCCCCCC[N+](C)(C)Cc1ccccc1 | 24.1 µM (active) and 23.8 µM (active) and 8.49 µM (active) | –
CCCCCCCC(=O)OCC(COC(=O)CCCCCCC)OC(=O)CCCCCCC | inactive | –
O=C1OC2(c3ccccc31)c1cc(Br)c(O)c(Br)c1Oc1c2cc(Br)c(O)c1Br | inactive | –
NS(=O)(=O)c1cc2c(cc1Cl)NCNS2(=O)=O | inactive | –
CC(O)(P(=O)(O)O)P(=O)(O)O | inactive | –
Cc1ccc(S(=O)(=O)O)cc1 | inactive | –
CN1CCc2cccc3c2[C@H]1Cc1ccc(O)c(O)c1-3 | 15.7 µM (active) and 10.3 µM (active) | –
O=C1NS(=O)(=O)c2ccccc21 | inactive | –
F[B-](F)(F)F | inactive | –
Cc1cc(C)nc(NS(=O)(=O)c2ccc(N)cc2)n1 | inactive | –
CN(C)CCOC(c1ccccc1)c1ccccc1 | inactive | –
CCOc1ccc(NC(C)=O)cc1 | inactive | –
Cc1c(C(=O)O)c(O)cc2c1C(=O)c1c(O)c([C@@H]3O[C@H](CO)[C@@H](O)[C@H](O)[C@H]3O)c(O)c(O)c1C2=O | inactive | –
Cc1ncc([N+](=O)[O-])n1C | inactive | –
C/C=C/C=C/C(=O)O | inactive | –
O=c1[nH]cnc2c1ncn2[C@H]1CC[C@@H](CO)O1 | inactive | –
NC(=O)n1c(O)c(C(=O)c2cccs2)c2cc(Cl)ccc21 | – | -1.06% [at 35.3 µM] (inactive)
CCCCCCCCCCCCCCCC[N+](C)(C)Cc1ccccc1 | 25.3 µM (active) and 28 µM (active) | –
CCN(CC)C(=O)c1cccc(C)c1 | inactive | –
Cc1ncc([N+](=O)[O-])n1CCO | inactive | –
CN(C)CCOC(C)(c1ccccc1)c1ccccn1 (configuration not stated) | inactive | –
NS(=O)(=O)O | inactive | –
C=C(C)C(=O)OCC(C)O (configuration not stated) | inactive | –
CCCCOC(=O)c1ccc(O)cc1 | 24.8 µM (active) and inactive | –
O=C(O)CC(O)C(=O)O (configuration not stated) | inactive | –
CCc1nc(N)nc(N)c1-c1ccc(Cl)cc1 | – | -17.2% [at 35.3 µM] (inactive)
CN1[C@@H]2CC(OC(=O)[C@H](CO)c3ccccc3)C[C@H]1[C@@H]1O[C@@H]12 (some centres not stated) | inactive | –
